Molecules are shown by their SMILES. Compounds without any hit were thinned out: in the full panel of roughly 83,000, 20% have a hit.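 Single-concentration screen, 48 h exposure, 96-well plates. Endpoint: percent growth. Below 10 = active.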 Values without a mark were called inactive. Active and inactive are the calls of the source.

This test deals with SNB-75 CNS. Kind of test: NCI-60 one-dose screen, 48 h (100 = growth as untreated, 0 = no growth, -100 = all killed). To be noted: 10 µM unless noted. As to the method: Growth inhibition of the SNB-75 human tumor cell line is measured as a screen for anti-cancer activity. Cells are grown in 96 well plates and exposed to the test compound for 48 hours. Compounds are tested at a single concentration, which is 10^-5 M for most compounds. The reported endpoint is percent growth (GI% or GIPRCNT), where numbers from 0 - 100% represent growth inhibition, and numbers from -100% - 0 represent cell death. For example, a value of 40 represents 60% growth inhibition. A value of 0 means no net growth occurred over the course of the experiment. A value of -40 indicates 40% of cells at the beginning of the experiment died by the end of the experiment. A value of -100 means all cells are dead at the end of the experiment.
NCI-60 Human Tumor Cell Lines Screen was performed using the standard one-dose NCI protocol, which is described in more detail at https://dtp.cancer.gov/discovery_development/nci-60/default.htm.
Compounds with GIPRCNT values below 10 were considered active. Activity score was based on GIPRCNT using the following formula: […]
Score is 0 for GIPRCNT values of 100 or above, 50 for GIPRCNT values of 0, and 100 for GIPRCNT values of -100.
Turning to `O=C(C[P+](c1ccccc1)(c1ccccc1)c1ccccc1)c1ccccc1`, the growth is 83.6%.
On to `C/C=C/c1cc2c(c(=O)o1)C(=O)[C@@H](O)[C@H](C)O2`, for which the growth was -23.4% (active).
On to `O=C1C(=O)c2cc([N+](=O)[O-])ccc2-c2ccccc21`, for which the growth was -98.2% (active).
Regarding `COc1cc(/C=C/C(=O)CC(=O)/C=C/c2ccc(O)c(OC)c2)ccc1O`, the growth is 7.11% (active).
With `O=C(c1ccccc1)N(CCCl)C(=O)N(CCCl)C(=O)c1ccccc1` the figure was 98.8%; with `CCCCCCCCCCCC(=O)OC(C)C(=O)NCCCC` (stereo not given), 105%.
In the case of `COC(=O)[C@]1(C)CCC[C@]2(C)c3ccc(C(C)C)cc3C(=O)[C@@H](Br)[C@@H]12`, the growth is 80.4%.
For `O=C1C=CC(=O)c2c(O)c(CO)c(CO)c(O)c21` the value was 55.9%.
For `CSc1nc(C)c(C(=O)CCN2CCN(c3ccccn3)CC2)s1`, the growth is 103%.
For `CCOC(=O)c1c(C)[nH]c2ccc(O)cc12` the value was 100%.
As to `CN(C)CCSC1=Nc2ccc(Cl)cc2C(c2ccccc2Cl)N(C)C1` (stereo not given), the growth is 11.9%.
On to `Cn1ccc(=Nc2ccc(NC(=O)c3ccc(N=c4ccn(C)c5ccc([N+](=O)[O-])cc45)cc3)cc2)cc1`, for which the growth was -9.29% (active).
On to `CCCCCCN(CCCCCC)CCCNc1nccc2ccccc12`, for which the growth was 33.5%.
For `Nc1cc(-c2ccccc2)ccc1O` the value was 105%; for `CC1C(c2ccccc2)OCCN1C(=S)Nc1ccc(S(=O)(=O)N2CCCCC2)cc1` (stereo not given), 100%.
As for `CC(C)(C)c1ccc(CCO)cc1`, the growth is 96.7%.
For the compound `COC1CC(C)C(OC)c2cc(O)cc(c2O)NC(=O)/C(C)=C/C=C\C(C)C(OC(N)=O)/C(C)=C\C(C)C1OC` (stereo not given), the growth is 47.8%.
With `Cc1cc(Br)c2nsnc2c1[N+](=O)[O-]`, the growth is 50.1%.
For `[Cl-].[Rh+3].c1ccc(-c2ccnc3c2ccc2c(-c4ccccc4)ccnc23)cc1.c1ccc(-c2ccnc3c2ccc2c(-c4ccccc4)ccnc23)cc1.c1ccc(-c2ccnc3c2ccc2c(-c4ccccc4)ccnc23)cc1`, the growth was 102%.
Take `CCOc1ccc(Nc2nc3c(s2)C(=O)c2ccccc2C3=O)cc1`: the growth was 76.3%.
As for `CC1(C)N=c2cc3c(cc2N1c1ccc(Cl)cc1)=Nc1ccccc1N3c1ccc(Cl)cc1`, the growth is 1.77% (active).
For the compound `COC(=O)c1nc(=S)[nH]c(C(=O)OC)c1C(=O)c1ccc(Cl)c(Cl)c1`, the growth was 92.7%.
With `Cc1ccc(NC2=CC(=O)C(=O)c3ccccc32)cc1` the figure was -18.7% (active); with `C[C@@]1(CO)[C@H](O)CC[C@@]2(C)[C@H]1CC[C@H]1C[C@@H]3C[C@@]12CC[C@@]3(O)COC(=O)CN`, 57.3%.
Turning to `COc1cc(NC(=O)C2=C(C)NC(C)=C(C(=O)Nc3cc(OC)c(Cl)cc3OC)C2c2cccc([N+](=O)[O-])c2)c(OC)cc1Cl`, the growth is 45.3%.
With `Cc1cc2nc(CC(=O)c3ccncc3)c(=O)[nH]c2cc1C` the figure was 86.2%.
With `COc1ccc2c(c1)c(CC(=O)O)c(C)n2C(=O)c1ccc(Cl)cc1`, the growth was 84.7%.
For `Cc1ccc(/C=C2\CNC/C(=C\c3ccc(C)cc3)C2=O)cc1` the value was 29%.
Consider `CCC1C[N+]2=C(c3cc(OC)c(OC)cc3CC2)c2c1cc1n2CCc2cc(OC)c(OC)cc2-1` (stereo not given), for which the growth was 24.5%.
As to `Cc1ccc2cccc(OC(=O)Nc3cccc(C(F)(F)F)c3)c2n1`, the growth was 87.5%.
With `c1ccc2sc(SSN3CC4CCC(CC4)C3)nc2c1` the figure was 85.8%.
As to `OCCOSCCO`, the growth is 99.3%.
As to `COc1ccc(C(OCC2OC(n3ccc(NC(=O)c4ccccc4)nc3=O)C(O)C2O)(c2ccccc2)c2ccccc2)cc1` (stereo not given), the growth was 34.1%.
With `Clc1ccccc1C(c1ccccc1)(c1ccccc1)n1ccnc1`, the growth is 44.1%.
As to `COc1ccc2c(c1OC)OCC(CN(C)C)C2=O` (stereo not given), the growth was 93.4%.
For `Oc1ccc(Cl)cc1Cc1cc(Cl)ccc1O`, the growth is 48.3%.
For `Nc1nc(-c2ccccc2)nc(N)c1N=O` the value was 44.8%; for `O=C(Nc1cccc(C(F)(F)F)c1)Oc1ccc(Cl)c2cccnc12`, 65.9%; for `NC1=C(Br)C(=O)c2ncccc2C1=O`, -84.2% (active).
Turning to `O=C1/C(=C/c2ccccc2)CCC/C1=C\c1ccccc1`, the growth was 95.9%.

For the origin of these results see PubChem BioAssay (NCI).
